CDC25B-CDK2 inh: human CDC25B-CDK2/CyclinA binding inhibition. AID 1259370. HTRF CDC25B-CDK2/CyclinA binding, anti-His/anti-Flag; hits give high values. z-score (test concentration not listed). P30305+P24941. 0.72% of 94,000 active; in the data active = z-score above about 3.2
TAR Tat displ: HIV-1 TAR-Tat binding disruption | HIV-1 TAR RNA, Tat peptide displacement FRET; hits give high values | z-score (no concentration beside the values) | 0.6% of 100,000 active; active = z-score of 3 or more in at least 2 runs
Numbers without * were called inactive; · = no result shown; ! = a repeat was not active. A selection: hits, their analogues and other compounds. The true share with any hit is near 0.93%.

SMILES	CDC25B-CDK2 inh	TAR Tat displ
COc1ccc(Cl)cc1NC(=O)Cn1nc2c(cc1=O)CCC2	-1.32	-1.02
Cc1nc2ccccn2c(=O)c1Cc1nnc(SCC(=O)Nc2ccc(Cl)cc2)n1C	-0.52	-0.6
Cc1oc2ncnc(N3CCCCC3)c2c1C(=O)N1CCc2ccccc2C1	·	0.47
Cc1cc(=O)n2[nH]c(C)c(-c3ccc(Cl)cc3)c2n1	-3.7	·
O=C(Nc1nc2ccccc2s1)c1noc2c1CCc1sccc1-2	·	-0.92
Cc1ccc(C)c2c(=O)cc(CSc3nnc(-c4ccccc4)n3C)[nH]c12	·	0.63
Cc1cc(NS(=O)(=O)c2cc(-c3csc(C)n3)ccc2C)no1	·	1.16
COC(=S)Nc1cccc(C(F)(F)F)c1	-1.75	·
COc1ccc(C2Nc3cccc4cccc(c34)N2)cc1Br	1.54	26.3*
COC(=O)c1ccc(N2CSC3=C(C#N)C(c4ccc(F)cc4)CC(=O)N3C2)cc1 (stereo not given)	6.56*	-0.31
O=S(=O)(c1ccc2c(c1)CCO2)N1CCN(c2nc3cc(Cl)ccc3s2)CC1	-1.43	·
CCOc1ccc(N(C(=O)C(C)C)C2C=CS(=O)(=O)C2)cc1 (stereo not given)	1.13	1.52
Cc1ccc2oc(SCC(=O)Nc3ccc(F)cc3)nc2n1	·	1.38
O=C1c2ccccc2C(=O)c2c(O)c(O)cc(O)c21	·	3.46
CCn1cc(C(=O)N2CCc3ccccc3C2)c(=O)c2cc(S(=O)(=O)N3CCC(C)CC3)ccc21	14.9*	0.58
COc1ccc(C2=NN3C(C2)c2ccccc2OC3c2ccncc2)cc1OC (stereo not given)	-0.92	-0.61
CSc1cccc(NC(=O)CSc2nc(-c3ccc(Cl)cc3)nc3cc(=O)[nH]n23)c1	·	18.1*
O=C(CCc1nc2sc3c(c2c(=O)[nH]1)CCCCC3)N1CCN(c2ncccn2)CC1	·	2.45
Cc1ccc(S(=O)(=O)N2CCCC(c3nc(-c4ccccn4)no3)C2)cc1C (stereo not given)	·	1.85
COc1ccc2oc(=O)c(-c3csc(Nc4ccccc4)n3)cc2c1	-2.13	·
O=C(Nc1cnc2ccccc2c1)c1ccco1	·	0.67
COc1cc2c(cc1OC)C(C)N(C=C(C#N)C#N)CC2 (stereo not given)	-1.63	·
O=C(O)c1cc(=O)c2cccc(O)c2[nH]1	·	5.31*
O=C(Cc1ccccc1)Nc1nn2c(-c3ccccc3)nnc2s1	-1.26	1.44
Nc1nc(NCc2ccc(Cl)cc2)nc(NCc2ccco2)c1[N+](=O)[O-]	·	0.72
SMILES	CDC25B-CDK2 inh	TAR Tat displ
CCc1ccccc1N1CSC2=C(C#N)C(c3cccs3)CC(=O)N2C1 (stereo not given)	6.73*	-0.35
CNC(=S)Nc1ccc(F)cc1	-1.54	·
O=C(c1cc(=O)c2cc(Cl)ccc2o1)N1CCN(C(c2ccccc2)c2ccccc2)CC1	-1.59	2.72
ON(Cc1ccccc1)Cc1ccccc1	-1.33	·
COC(=O)CCN1C(=O)c2cccc3cccc(c23)C1=O	-0.69	·
Oc1cc(O)c2c(c1)O[C@H](c1cc(O)c(O)c(O)c1)[C@H](O)C2	·	29.9*
CCC(=O)OC1=CN(C(C)C)S(=O)(=O)c2ccccc21	-1.03	-1.25
CCOC(=O)c1cc(C#N)c(Sc2ccccn2)nc1C(F)(F)F	-1.28	·
COc1ccc(NC(=O)C(C)Sc2nnc(Cc3c(C)nc4c(C)cccn4c3=O)n2C)cc1 (stereo not given)	7.15*	-0.94
Cc1ccc2[nH]c3c(=O)n(CCN4CCCCC4C)cnc3c2c1 (stereo not given)	-1.3	1.02
COc1ccc(Nc2ncnc3sc(C(=O)O)c(C)c23)c(OC)c1	·	2.33
O=C(O)CCCNc1cc(N2CCC(=O)CC2)c2noc3c2c1C(=O)c1ccccc1-3	14.1*	26.8*
COc1ccc(C(=O)n2nc(N)c3cc4cc(OC)ccc4nc32)cc1	1.58	1.4
CCSc1nc2c(c(=O)[nH]1)C(c1cccc(O)c1)CC(=O)N2 (stereo not given)	-1.39	0.62
Cc1ccc(Oc2nc3ccccc3n3c(C)nnc23)cc1C	0.64	·
COC(=O)c1ccc2c(c1)C1C=CCC1C(c1cccc3ccccc13)N2 (stereo not given)	-0.77	-14.1
Cc1ccc(Cc2nnc(-c3cc(N)ccc3F)o2)cc1	·	33.9*
COc1ccc(N2CSC3=C(C#N)C(c4c(OC)ccc5ccccc45)CC(=O)N3C2)cc1 (stereo not given)	6.43*	-2.05
Cc1ccc(/C=c2/sc3n(c2=O)C(N)=C(C#N)C(c2ccc(C)o2)C=3C#N)o1 (stereo not given)	6.59*	·
O=C(Nc1nc2ccccc2s1)c1cccc2c(=O)c3c([nH]c12)CCC3	-0.92	-0.08
COc1ccc(SCc2cc(=O)n3nc(C)sc3n2)cc1	-2.05	2.81
COc1ccc(NC(=O)NC(C)c2c(-n3cccc3)sc3c2CCCC3)cc1OC (stereo not given)	11.2*	0.45
CC(=O)NS(=O)(=O)c1ccc(NC(=O)CCN2C(=O)/C(=C/c3ccccc3)SC2=S)cc1	-2.46	·
O=c1ccc2ccc(O)cc2o1	·	0.33
Cc1cc(-c2ccc(S(=O)(=O)NCc3ccc(C)o3)s2)on1	·	-0.73
SMILES	CDC25B-CDK2 inh	TAR Tat displ
COc1ccc2cc(C(=O)Nc3ccc(Cl)cc3)sc(=O)c2c1OC	0.18	6.36*
CC(=O)N1N=C(c2cc(C3CC3)nc3ccccc23)OC1c1ccc2c(c1)OCO2 (stereo not given)	·	4.39*
COc1cccc(C2CC(=O)N3CN(Cc4ccccc4)CSC3=C2C#N)c1 (stereo not given)	5.25*	-0.29
O=C(Cc1ccc2ccccc2c1)N/N=C/c1ccccc1[N+](=O)[O-]	-1.32	·
N#Cc1c(SCC(=O)NCC2CCCO2)nc2c(c1-c1ccco1)CC/C2=C/c1ccco1 (stereo not given)	·	20.4*
O=C(CCc1nc2sc3c(c2c(=O)[nH]1)CCCCC3)NC1CCCC1	·	18.4*
CC(=O)N1N=C(c2cccc3ccccc23)OC1c1cc(C)nc2ccccc12 (stereo not given)	·	0.06
COc1cccc2c1Oc1ncccc1NC2	8.56*	0.72
CCOC(=O)c1c(NC(C)=O)c2c3c(sc2n1Cc1cn2ccccc2n1)CCCC3	·	1.7
CCCN1C(=O)C2(/C(=C(/O)c3ccc(C)c(F)c3)C(=O)C(=O)N2CC2CCCO2)c2ccccc21 (stereo not given)	-0.53	-0.71
Cc1cc(Cl)ccc1OCc1cc(=O)n2nc(-c3ccco3)sc2n1	1.45	13.1*
O=C(Cn1c(=O)oc2cc(S(=O)(=O)N3CCCC3)ccc21)Nc1ccc(Cl)cn1	-1.41	·
CC1(C)N([O-])C2=C(c3ccccc3C2=O)[N+](=O)C1(C)C	16.8*	·
COc1ccc(/C=C/c2nn3c(C(F)(F)F)nnc3s2)cc1	0.21	0.71
Cc1ccc2c(c1)S/C(=C\c1sc3ccccc3[n+]1C)N2CCO	2.44	7.9*
CCOC(=O)c1cnc2ccc(Br)cc2c1NCc1ccco1	-3.2	-1.22
O=C(CSc1nc2ncccc2n2cccc12)NCC1CCCO1 (stereo not given)	·	-7.47
O=C(Nc1ccc2c(c1)C(=O)c1ccccc1C2=O)c1ccccc1	-0.85	·
COc1cccc(C2N3CC4(C)CN2CC(c2ccccc2)(C3)C4=O)c1O (stereo not given)	-2.24	4.24*
CC1CCCN(CCNc2cc(N(C)C)c3noc4c3c2C(=O)c2ccccc2-4)C1 (stereo not given)	-2.08	9.33*
CN(C)c1cccc2c1c(NC(=O)c1cc(Cl)sc1Cl)nn2C	12.8*	·
O=C(CSc1nnc(-c2cccnc2)o1)NCC1CCCO1 (stereo not given)	-1.21	0.82
CC(=O)O[C@H]1CC[C@]2(C)C3CC(=O)[C@]4(C)C(C(C)=O)=CCC4C3CC[C@H]2C1 (stereo not given in full)	·	-1.04
O=C(c1ccccc1F)N(Cc1ccco1)C1CCS(=O)(=O)C1 (stereo not given)	-1.45	1.73
Cc1cc(-c2ccc(=O)[nH]n2)cc(S(=O)(=O)N2CCC(Cc3ccccc3)CC2)c1C	·	8.82*
CCCCN(C)c1ccc2nnc(CCC(=O)O)n2n1	-1.33	-0.61
CCOc1ccc(CN2CCN(Cc3ccc4c(c3)OCO4)CC2)cc1	8.4*	1.14
CCn1cnc2cc(NCc3nc4ccccc4n3C)ccc21	2.55	-0.54

Screening data from PubChem BioAssay.
